An excerpt weighted towards active compounds, which were near 6.8% of everything screened.
Pf Dd2 inh: blocks growth of Plasmodium falciparum Dd2 parasites. P. falciparum Dd2 growth, SYBR Green, 72 h; hits give low values. activity change, % at 10 µM. 94,000 compounds, 2.3% hits. AID 1159554; in the data active = activity change below about -80%; inconclusive = no clear call, values can overlap the other calls
Tcruzi prolif: blocks T. cruzi growth in NIH3T3 culture; T. cruzi beta-gal in NIH3T3, GalScreen luminescence, 90 h; inhibition, % at 8.34 µM; 77,000 compounds, 5.9% hits;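 active = mean inhibition above about 93%, with at least 55% of replicates each passing it, limit read from the data, passing the limit was not always enough; inconclusive = only one of those two conditions holds; inactive = neither condition holds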
C diff growth: blocks growth of Clostridium difficile. Clostridium difficile clinical isolate growth, OD600, 24 h; hits give low values. growth activity, negative = inhibition, % at 16 µg/mL (by protocol). 86,000 compounds, 0.25% hits;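 active = mean growth activity at or below -80% and every replicate also at or below -80%; inconclusive = mean at or below -80% but some replicate above -80%; inactive = mean growth activity above -80%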;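 also: 0% = DMSO wells and -100% = levofloxacin 16 µg/mL wells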
Numbers without * were called inactive; u = inconclusive; x = no result shown.

SMILES	Pf Dd2 inh	Tcruzi prolif	C diff growth
Cc1ccc(S(=O)(=O)N(C)C[C@@H]2Oc3ccc(NC(=O)CCN4CCOCC4)cc3C(=O)N([C@@H](C)CO)C[C@@H]2C)cc1	25.1	25.2	-0.2
C[C@@H]1CN([C@@H](C)CO)C(=O)c2cccc(NC(=O)C3CC3)c2O[C@@H]1CN(C)C(=O)Nc1ccc2c(c1)OCO2	-83.1*	18.9	-2.4
C/C=C/c1ccc(C2[C@@H]3CN(Cc4cccc(OC)c4)C[C@H]2N3)cc1 (stereo partly specified)	-19.4	x	6.7
CCCNC(=O)c1cc2c(c(-c3cccc(-c4cc5ccccc5o4)c3)n1)[C@H](CCO)N(C(=O)NC(C)C)C2	-92.9*	x	3.0
C[C@H](CO)N1C[C@H](C)[C@H](CN(C)Cc2ccc(C(F)(F)F)cc2)OCCCC[C@H](C)Oc2ccc(NC(=O)Nc3cccc4ccccc34)cc2C1=O	26.4	125.7	22.7
Cc1ccc(S(=O)(=O)N(C)C[C@H]2Oc3ccc(NC(=O)Cc4cn(C)c5ccccc45)cc3C(=O)N([C@H](C)CO)C[C@H]2C)cc1	-27.9	73.4	-6.6
CO[C@@H]1CN(C)C(=O)c2cc(NC(=O)c3nc4ccccc4s3)ccc2OC[C@H](C)NC[C@H]1C	-84.5*	-34.3	x
CCC(=O)Nc1ccc2c(c1)OC[C@H](C)N(Cc1cncnc1)C[C@H](C)[C@H](OC)CN(C)C2=O	45.7	-20.7	-0.2
COc1ccc2c3c([nH]c2c1)[C@H](CO)N(C(C)=O)CC31CCN(C(=O)Nc2ccccc2F)CC1	-88.8*	x	-1.9
CC(C)NC(=O)Nc1ccc2c(c1)C(=O)N([C@@H](C)CO)C[C@@H](C)[C@H](CN(C)C(=O)c1ccncc1)OCCCC[C@@H](C)O2	30.5	-2.1	-3.2
C[C@H](CO)N1C[C@H](C)[C@H](CN(C)Cc2cccnc2)Oc2cc(-c3ccccc3F)ccc2S1(=O)=O	-2.2	86.7	1.2
CN(C)C(=O)C[C@@H]1C[C@H]2c3cc(NC(=O)Nc4ccc(C(F)(F)F)cc4)ccc3O[C@H]2[C@H](CO)O1	-16.7	-5.9	5.1
C[C@@H]1CN([C@@H](C)CO)C(=O)c2cc(N(C)C)ccc2O[C@@H](C)CCCCO[C@@H]1CN(C)C(=O)Nc1ccccc1	-7.4	45.3	-1.7
C[C@@H]1CCCCO[C@@H](CN(C)S(=O)(=O)c2ccc(F)cc2)[C@H](C)CN([C@H](C)CO)C(=O)c2cc(NS(=O)(=O)c3ccccc3)ccc2O1	-55.0	48.1	17.2
C[C@@H]1CN([C@@H](C)CO)C(=O)c2cc(C3=CCCCC3)cnc2O[C@H]1CN(C)C(=O)Cc1ccncc1	-18.7	x	2.3
COc1ccc(S(=O)(=O)N(C)C[C@@H]2OCCCC[C@H](C)Oc3ccc(NC(=O)Cc4ccccc4)cc3C(=O)N([C@@H](C)CO)C[C@@H]2C)cc1	-82.8*	102.3	10.5
C[C@@H]1CCCCO[C@H](CN(C)C(=O)Nc2ccc(C(F)(F)F)cc2)[C@@H](C)CN([C@@H](C)CO)C(=O)c2cc(NS(=O)(=O)c3ccc(Cl)cc3)ccc2O1	-83.5*	81.3	6.8
C[C@@H]1CN([C@@H](C)CO)C(=O)c2cc(NC(=O)Nc3ccc(C(F)(F)F)cc3)ccc2O[C@@H]1CN(C)C(=O)Nc1cccc2ccccc12	-74.0	6.6	13.4
CCC(=O)N1CC2(C1)[C@H](c1ccc(C3=CCCC3)cc1)[C@H](CO)N2C(=O)COC	26.1	x	-3.3
C[C@H]1CN([C@@H](C)CO)C(=O)c2c(c3ccccc3n2C)-c2ccccc2CO[C@@H]1CN(C)C(=O)Nc1cccc(Cl)c1Cl	-84.3*	x	14.2
COc1ccc(NC(=O)Nc2ccc3c(c2)C(=O)N([C@@H](C)CO)C[C@H](C)[C@H](CN(C)CC2CCCCC2)OCCCC[C@H](C)O3)cc1	-84.4*	67.9	-7.3
Cc1ccc(S(=O)(=O)Nc2cccc3c2O[C@H](CN(C)Cc2ccc(C(=O)Nc4ccccc4N)cc2)[C@H](C)CN([C@H](C)CO)C3=O)cc1	-85.1*	50.3	8.3
CCC(=O)N1C[C@H](C)[C@H](OC)CN(C)C(=O)c2ccc(NC(=O)NC(C)C)cc2OC[C@@H]1C	5.6	18.0	x
O=C(c1cccnc1)N1CC2(C1)[C@H](c1ccccc1)[C@H](CO)N2Cc1ccncc1	35.2	x	2.0
CCC(=O)N1CC2(CCN(C(=O)Nc3ccc(F)cc3)CC2)c2c([nH]c3cc(OC)ccc23)[C@H]1CO	-84.3*	x	4.3
SMILES	Pf Dd2 inh	Tcruzi prolif	C diff growth
O=C(C[C@H]1CC[C@@H]2[C@H](COC[C@@H](O)CN2CCC(F)(F)F)O1)NCc1ccc(Oc2ccccc2)cc1	x	36.2	-16.6
C[C@@H]1CCCCO[C@H](CN(C)C(=O)Nc2cccc3ccccc23)[C@@H](C)CN([C@@H](C)CO)C(=O)c2cc(NS(C)(=O)=O)ccc2O1	-49.6	7.9	18.6
C[C@H](CO)N1C[C@H](C)[C@@H](CN(C)Cc2ccc(C(=O)Nc3ccccc3N)cc2)Oc2ccc(NS(=O)(=O)c3ccccc3)cc2CC1=O	-83.4*	61.5	6.6
C[C@H](CO)N1C[C@H](C)[C@H](CN(C)C(=O)Nc2ccc3c(c2)OCO3)Oc2ccc(NC(=O)Nc3ccc(C(F)(F)F)cc3)cc2C1=O	-29.7	80.0	x
CC(C)C#Cc1ccc([C@@H]2[C@@H](CO)N3C(=O)CN(C(=O)C4CCCCC4)C[C@@H]23)cc1	-85.1*	x	49.8
CCCN(C)C[C@@H]1OCCCC[C@@H](C)Oc2ccc(NC(=O)CCCN(C)C)cc2C(=O)N([C@H](C)CO)C[C@H]1C	-23.0	-7.3	2.0
COCC(=O)N(C)C[C@@H]1Oc2cc(C#Cc3ccccc3)ccc2S(=O)(=O)N([C@H](C)CO)C[C@H]1C	-77.0	71.3	-12.0
CN1c2ccc(Br)cc2[C@H]2[C@H](CCN2C(=O)C2CCC2)[C@H]1CO	-16.2	x	4.1
CCNC(=O)[C@H]1N[C@H]2c3ccc(-c4cccc(C(=O)N(C)C)c4)c(=O)n3C[C@H]2[C@@H]1CO	3.1	42.5	0.2
CC(C)C#Cc1ccc([C@H]2[C@@H](C#N)N(C(=O)C3CC3)[C@H]2CO)cc1	-29.8	91.9	-2.6
O=C(N[C@H]1CC[C@H](CCn2cc(-c3ccccc3)nn2)O[C@H]1CO)c1cnccn1	12.3	41.1	-12.3
CC(=O)N[C@H]1CC[C@H](CCNC(=O)Nc2ccc(C(F)(F)F)cc2)O[C@H]1CO	9.2	29.3	-94.9*
N#Cc1ccc(-c2ccc3c(c2)[C@H]2[C@H](CCN2C(=O)c2cccnc2)[C@@H](CO)N3)cc1	-13.6	61.9	-4.4

Screens as filed in PubChem BioAssay.
